Assay results from PubChem BioAssay (NCI).
This is part of a sample that, as a whole, favours compounds with a hit. Of some 79,000 tested, about 15% had one in any assay. Active and inactive are the calls of the source. Cut-off read from the data, not from the text of the source: active = growth inhibition above about 70%; inactive = the rest.

Experiment: NCI Yeast Anticancer Drug Screen. Data for the rad50 strain (AID 155);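 note: 0% = growth of vehicle-only cultures of the same strain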
Conditions: S. cerevisiae rad50 strain growth inhibition; at 50.0 µM; active compounds read high
In short: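 Cells are treated with compound, grown, and their growth is then scored against vehicle-only cultures of the same repair-deficient yeast strain.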
In the case of COC(=O)c1cc(=O)n(C)[nH]1, the growth inhibition is reported as -0.55% (inactive).
In the case of CCN(CC)Cc1cc(N=Nc2ccc(-c3ccc(N)c(OC)c3)cc2OC)c2ccccc2c1O, the growth inhibition is reported as 18.7% (inactive).
With COC(=O)NC1=Nc2ccccc2N(C(=O)Oc2ccccc2)S1 the growth inhibition was 7.8% (inactive).
For CC(=O)OC1CCC2(C)C(=CCC3C2CCC2(C)/C(=N\NS(=O)(=O)c4ccc(C)cc4)CCC32)C1 (centres undefined), the growth inhibition was 63.7% (inactive).
For COc1ccc(/C=C2\N=C(c3ccc([N+](=O)[O-])cc3)OC2=O)cc1Br, the growth inhibition was 29.9% (inactive).
For CCN(CC)CCC(=O)O, the growth inhibition was -13.4% (inactive).
With CS(=O)(=O)N1CC(CCl)c2ccc(NO)cc21 (centres undefined) the growth inhibition was 43.5% (inactive).
With CCSCC(C)C(=O)OC (centres undefined) the growth inhibition was -26.6% (inactive).
For COc1ccc(C(CC(=O)O)c2cc3c(cc2OC)OCO3)cc1 (centres undefined), the growth inhibition was -4% (inactive).
In the case of C[OH2+].[Cl][Cu+].[Cl][Cu+].[NH-]CCC([OH2+])CC[NH-], the growth inhibition is reported as -9.1% (inactive).
In the case of O=C(Nc1ccc(F)cc1)c1cc2c(cc1Cl)Sc1nccn1S2(=O)=O, the growth inhibition is reported as -7% (inactive).
In the case of CC(C)(CCC(=O)O)CCC(=O)O, the growth inhibition is reported as 16.3% (inactive).
For COc1cc(/C=C/C=C2\CCC/C(=C\C=C\c3ccc(O)c(OC)c3)C2=O)ccc1O, the growth inhibition was 14.4% (inactive).
In the case of CCOC(=O)/C(C#N)=C/Nc1[nH]c(=O)c(C#N)c(-c2ccc(Cl)cc2)c1SC, the growth inhibition is reported as 10.9% (inactive).
For C[C@H]1C[C@](C)(CO)Oc2oc3ccccc3c(=O)c21, the growth inhibition was 4.5% (inactive).
In the case of CCC1(C(=O)O)NC(=O)NC1=O (centres undefined), the growth inhibition is reported as -2.55% (inactive).
In the case of C=C1CC2(CCC3C4CC=C5CC(O)CCC5(C)C4CCC32C)OC1=O (centres undefined), the growth inhibition is reported as 2.9% (inactive).
With Nc1nc(Cc2ccccc2)cs1 the growth inhibition was 24.7% (inactive).
In the case of O=[N+]([O-])c1cc([N+](=O)[O-])c(/C=C/c2ccccc2Cl)cc1/C=C/c1ccccc1Cl, the growth inhibition is reported as -10.2% (inactive).
For CC(=O)Oc1cccc2c1C(=O)C1CC(O)C3(C=O)OC(C)(C)OC2(C)C13 (centres undefined), the growth inhibition was 8.45% (inactive).
With C#CC(C)(CC)OC(C)=O (centres undefined) the growth inhibition was 44.3% (inactive).
For O=C1NC(=O)C(=CN2C(=O)/C(=C/c3ccc(O)cc3)SC2=S)C(=O)N1, the growth inhibition was -6.6% (inactive).
In the case of O=C(c1ccccc1)c1cc[n+]([O-])cc1, the growth inhibition is reported as -5.6% (inactive).
For COc1c(NC(=O)c2ccc(C(=O)Nc3cccc([N+](=O)[O-])c3OC)cc2)cccc1[N+](=O)[O-], the growth inhibition was 22.3% (inactive).
